# Assay results published in publication PMC7862700, “An all-to-all approach to the identification of sequence-specific readers for epigenetic DNA modifications on cytosine”.
# Experiments:
# Experiment in all cases: DAPPL (digital affinity profiling via proximity ligation, sequencing); 10 mM Tris-HCl pH 7.5, 50 mM NaCl, 1 mM DTT, 4% glycerol, room temperature, 30 min; GST-TFs on glutathione beads, 16-mer random dsDNA library, 0.1% formaldehyde crosslink after washing; high values mean tight binding
# Conditions in all cases: protein: recombinant; tags: N-terminal GST; dsDNA, one strand shown
# ELK1 = biological target: T1, ELK1 (Homo sapiens, UniProt P19419 1-428)
# T1 sequence: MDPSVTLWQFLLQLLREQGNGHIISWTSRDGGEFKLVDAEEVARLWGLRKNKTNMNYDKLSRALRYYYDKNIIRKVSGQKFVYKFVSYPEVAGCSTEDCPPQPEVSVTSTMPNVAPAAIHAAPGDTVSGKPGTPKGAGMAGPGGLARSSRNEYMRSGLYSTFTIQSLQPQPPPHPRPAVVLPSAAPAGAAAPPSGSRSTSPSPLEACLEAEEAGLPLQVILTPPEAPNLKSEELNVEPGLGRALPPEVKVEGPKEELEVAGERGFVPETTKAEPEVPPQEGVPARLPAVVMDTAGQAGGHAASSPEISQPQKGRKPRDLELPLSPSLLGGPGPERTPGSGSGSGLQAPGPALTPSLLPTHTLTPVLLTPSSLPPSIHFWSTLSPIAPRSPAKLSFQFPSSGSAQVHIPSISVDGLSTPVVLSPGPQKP
# Summary of the method: (§1)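 A tag-only sample was pooled with DNA-barcoded human transcription factors that had been expressed in yeast as GST fusions and captured on glutathione beads. The pools were incubated for 30 min at room temperature with 200 nmole of a random double-stranded 16-mer DNA library in Tris/NaCl/DTT/glycerol buffer, then washed, crosslinked with 0.1% formaldehyde, proximity-ligated (BsaI/T4 ligase, 1 h, 37 °C), PCR-amplified and sequenced on an Illumina NextSeq500. Binding signal is each hexamer's read frequency for a factor divided by its frequency for the tag-only sample.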
# GABPA = biological target: T2, GABPA (Homo sapiens, UniProt Q06546 1-454)
# T2 sequence: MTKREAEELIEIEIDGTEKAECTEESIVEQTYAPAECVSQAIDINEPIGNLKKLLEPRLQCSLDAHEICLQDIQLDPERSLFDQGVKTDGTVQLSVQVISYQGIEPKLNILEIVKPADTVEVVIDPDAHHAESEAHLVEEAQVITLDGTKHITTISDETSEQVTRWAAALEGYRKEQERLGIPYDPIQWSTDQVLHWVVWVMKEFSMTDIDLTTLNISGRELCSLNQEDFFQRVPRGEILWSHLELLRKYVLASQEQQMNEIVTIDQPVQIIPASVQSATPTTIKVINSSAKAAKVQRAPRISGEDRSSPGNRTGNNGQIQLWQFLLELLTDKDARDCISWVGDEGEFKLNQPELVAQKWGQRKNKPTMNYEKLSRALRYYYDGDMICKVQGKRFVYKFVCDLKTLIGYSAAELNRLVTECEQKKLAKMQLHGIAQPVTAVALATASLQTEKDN
# Summary of the method: as §1
# ERG = biological target: T3, ERG (Homo sapiens, UniProt P11308 1-479)
# T3 sequence: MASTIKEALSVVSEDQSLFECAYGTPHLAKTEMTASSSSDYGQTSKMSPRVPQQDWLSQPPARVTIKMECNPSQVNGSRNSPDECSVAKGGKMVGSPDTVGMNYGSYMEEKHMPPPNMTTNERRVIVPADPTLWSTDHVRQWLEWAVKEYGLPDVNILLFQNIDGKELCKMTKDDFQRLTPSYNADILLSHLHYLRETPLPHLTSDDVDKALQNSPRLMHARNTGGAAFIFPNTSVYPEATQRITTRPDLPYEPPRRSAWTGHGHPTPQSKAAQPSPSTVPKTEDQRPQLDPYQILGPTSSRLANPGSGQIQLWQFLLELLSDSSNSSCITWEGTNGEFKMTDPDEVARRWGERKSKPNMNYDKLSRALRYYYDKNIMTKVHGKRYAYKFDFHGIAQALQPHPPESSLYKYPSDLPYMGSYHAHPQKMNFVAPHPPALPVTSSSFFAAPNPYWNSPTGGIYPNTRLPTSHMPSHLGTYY
# Summary of the method: as §1
# ELF1 = ELF1 (Homo sapiens, UniProt P32519 1-619)
# Summary of the method: as §1
# EHF = biological target: T4, EHF (Homo sapiens, UniProt Q9NZC4 1-300)
# T4 sequence: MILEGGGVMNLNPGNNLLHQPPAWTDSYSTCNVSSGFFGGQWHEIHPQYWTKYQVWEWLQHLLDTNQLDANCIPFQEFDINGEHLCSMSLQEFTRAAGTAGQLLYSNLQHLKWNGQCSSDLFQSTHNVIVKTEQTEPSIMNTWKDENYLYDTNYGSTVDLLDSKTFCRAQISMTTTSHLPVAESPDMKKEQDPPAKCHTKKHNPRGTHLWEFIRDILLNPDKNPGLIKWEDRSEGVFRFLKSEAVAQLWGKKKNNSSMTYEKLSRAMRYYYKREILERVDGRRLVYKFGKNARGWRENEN
# Summary of the method: as §1
# FEV = biological target: T5, FEV (Homo sapiens, UniProt Q99581 1-238)
# T5 sequence: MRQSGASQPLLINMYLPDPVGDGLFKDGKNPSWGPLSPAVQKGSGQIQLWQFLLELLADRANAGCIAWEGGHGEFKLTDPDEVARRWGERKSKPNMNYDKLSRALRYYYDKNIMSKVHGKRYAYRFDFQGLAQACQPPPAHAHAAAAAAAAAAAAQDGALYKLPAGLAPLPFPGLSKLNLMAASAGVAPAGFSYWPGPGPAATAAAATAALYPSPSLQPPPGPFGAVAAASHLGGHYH
# Summary of the method: as §1
# ETV5 = ETV5 (Homo sapiens, UniProt P41161 1-510)
# Summary of the method: as §1
# ELF4 = ELF4 (Homo sapiens, UniProt Q99607 1-663)
# Summary of the method: as §1
# ETV2 = biological target: T6, ETV2 (Homo sapiens, UniProt O00321 1-342)
# T6 sequence: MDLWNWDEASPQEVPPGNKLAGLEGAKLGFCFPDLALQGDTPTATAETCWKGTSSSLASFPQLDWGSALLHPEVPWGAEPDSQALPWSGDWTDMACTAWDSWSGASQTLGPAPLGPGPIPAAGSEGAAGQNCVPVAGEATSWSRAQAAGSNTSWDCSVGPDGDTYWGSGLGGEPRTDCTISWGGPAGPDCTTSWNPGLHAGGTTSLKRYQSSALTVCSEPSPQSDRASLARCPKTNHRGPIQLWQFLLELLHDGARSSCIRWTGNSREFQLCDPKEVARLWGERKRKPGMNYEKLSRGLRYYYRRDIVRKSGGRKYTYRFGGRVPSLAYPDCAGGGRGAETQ
# Summary of the method: as §1
# ELF3 = biological target: T7, ELF3 (Homo sapiens, UniProt P78545 1-371)
# T7 sequence: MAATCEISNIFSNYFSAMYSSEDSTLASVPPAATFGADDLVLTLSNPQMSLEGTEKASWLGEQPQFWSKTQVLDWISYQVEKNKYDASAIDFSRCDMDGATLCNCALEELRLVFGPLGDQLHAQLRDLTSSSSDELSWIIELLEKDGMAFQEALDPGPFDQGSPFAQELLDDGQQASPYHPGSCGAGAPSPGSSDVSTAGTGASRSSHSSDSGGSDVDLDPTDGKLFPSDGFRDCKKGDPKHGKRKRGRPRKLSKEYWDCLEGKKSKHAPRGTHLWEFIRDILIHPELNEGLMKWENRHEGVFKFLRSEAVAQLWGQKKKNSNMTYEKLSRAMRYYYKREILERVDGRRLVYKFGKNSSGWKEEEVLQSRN
# Summary of the method: as §1
# ETV1 = ETV1 (Homo sapiens, UniProt P50549 1-477)
# Summary of the method: as §1
# ETV3L = biological target: T8, ETV3L (Homo sapiens, UniProt Q6ZN32 1-361)
# T8 sequence: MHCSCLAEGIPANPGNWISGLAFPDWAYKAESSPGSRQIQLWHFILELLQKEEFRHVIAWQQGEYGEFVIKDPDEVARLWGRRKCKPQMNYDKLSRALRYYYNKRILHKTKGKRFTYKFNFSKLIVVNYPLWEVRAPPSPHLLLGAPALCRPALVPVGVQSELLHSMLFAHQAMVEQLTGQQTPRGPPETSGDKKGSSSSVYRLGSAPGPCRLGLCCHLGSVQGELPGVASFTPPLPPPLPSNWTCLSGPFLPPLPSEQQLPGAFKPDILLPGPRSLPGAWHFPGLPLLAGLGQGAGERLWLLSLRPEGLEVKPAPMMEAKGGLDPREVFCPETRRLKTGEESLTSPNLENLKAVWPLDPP
# Summary of the method: as §1
# SPDEF = biological target: T9, SPDEF (Homo sapiens, UniProt O95238 1-335)
# T9 sequence: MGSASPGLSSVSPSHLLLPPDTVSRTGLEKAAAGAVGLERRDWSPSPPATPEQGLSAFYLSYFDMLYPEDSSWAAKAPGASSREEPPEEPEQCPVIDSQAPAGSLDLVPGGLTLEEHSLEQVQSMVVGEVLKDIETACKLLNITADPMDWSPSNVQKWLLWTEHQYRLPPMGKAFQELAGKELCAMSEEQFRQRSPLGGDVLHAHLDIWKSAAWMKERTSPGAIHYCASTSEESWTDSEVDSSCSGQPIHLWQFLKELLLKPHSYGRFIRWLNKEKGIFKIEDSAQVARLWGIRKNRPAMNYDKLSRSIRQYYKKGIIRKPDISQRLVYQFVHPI
# Summary of the method: as §1
# ETV7 = biological target: T10, ETV7 (Homo sapiens, UniProt Q9Y603 1-341)
# T10 sequence: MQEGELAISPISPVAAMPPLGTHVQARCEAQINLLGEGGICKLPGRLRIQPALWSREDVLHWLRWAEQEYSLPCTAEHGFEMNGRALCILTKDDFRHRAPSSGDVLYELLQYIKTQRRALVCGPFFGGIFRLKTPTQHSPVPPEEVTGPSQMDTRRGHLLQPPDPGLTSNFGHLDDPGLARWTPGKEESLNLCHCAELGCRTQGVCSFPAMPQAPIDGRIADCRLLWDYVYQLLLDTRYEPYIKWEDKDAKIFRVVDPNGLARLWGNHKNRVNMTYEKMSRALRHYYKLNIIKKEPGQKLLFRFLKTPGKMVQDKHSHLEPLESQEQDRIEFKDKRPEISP
# Summary of the method: as §1
# ETV3 = biological target: T11, ETV3 (Homo sapiens, UniProt P41162-2 1-143)
# T11 sequence: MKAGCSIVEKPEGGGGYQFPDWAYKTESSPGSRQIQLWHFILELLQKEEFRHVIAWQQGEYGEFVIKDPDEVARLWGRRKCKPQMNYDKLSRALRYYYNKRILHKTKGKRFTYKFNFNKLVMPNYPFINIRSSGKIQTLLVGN
# Summary of the method: as §1
# ETV6 = ETV6 (Homo sapiens, UniProt P41212 1-452)
# Summary of the method: as §1
# ETS2 = biological target: T12, ETS2 (Homo sapiens, UniProt P15036 1-469)
# T12 sequence: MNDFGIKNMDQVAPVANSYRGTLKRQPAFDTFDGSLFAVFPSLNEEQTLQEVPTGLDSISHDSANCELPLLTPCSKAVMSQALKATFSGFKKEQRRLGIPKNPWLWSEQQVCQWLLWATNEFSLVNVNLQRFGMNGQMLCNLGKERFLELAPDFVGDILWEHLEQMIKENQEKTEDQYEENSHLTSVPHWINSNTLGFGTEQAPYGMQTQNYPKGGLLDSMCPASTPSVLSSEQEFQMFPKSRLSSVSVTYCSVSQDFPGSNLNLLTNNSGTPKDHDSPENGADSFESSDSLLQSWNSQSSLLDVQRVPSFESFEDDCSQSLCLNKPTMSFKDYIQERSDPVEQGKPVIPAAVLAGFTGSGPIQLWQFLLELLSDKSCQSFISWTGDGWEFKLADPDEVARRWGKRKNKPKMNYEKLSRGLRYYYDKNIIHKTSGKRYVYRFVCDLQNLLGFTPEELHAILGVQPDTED
# Summary of the method: as §1
# Chain of ELF4 (Q99607 whole entry): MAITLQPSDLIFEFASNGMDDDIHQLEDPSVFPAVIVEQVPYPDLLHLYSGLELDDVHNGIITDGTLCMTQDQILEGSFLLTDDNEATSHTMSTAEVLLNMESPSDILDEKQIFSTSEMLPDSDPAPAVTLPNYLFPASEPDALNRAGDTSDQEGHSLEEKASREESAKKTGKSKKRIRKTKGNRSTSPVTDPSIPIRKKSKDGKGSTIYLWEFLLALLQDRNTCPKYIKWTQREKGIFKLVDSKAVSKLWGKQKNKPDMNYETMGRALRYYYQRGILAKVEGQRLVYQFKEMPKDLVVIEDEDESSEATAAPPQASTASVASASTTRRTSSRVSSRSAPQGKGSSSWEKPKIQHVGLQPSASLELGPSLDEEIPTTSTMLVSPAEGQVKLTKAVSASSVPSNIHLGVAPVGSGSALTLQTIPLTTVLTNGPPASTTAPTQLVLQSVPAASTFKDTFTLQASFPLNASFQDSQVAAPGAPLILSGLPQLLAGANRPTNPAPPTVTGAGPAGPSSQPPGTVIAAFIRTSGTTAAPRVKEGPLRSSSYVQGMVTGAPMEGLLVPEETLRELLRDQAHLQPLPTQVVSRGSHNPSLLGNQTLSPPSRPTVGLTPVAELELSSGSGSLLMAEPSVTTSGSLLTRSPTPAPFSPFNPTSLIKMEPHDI
# Chain of ETV1 (P50549 whole entry): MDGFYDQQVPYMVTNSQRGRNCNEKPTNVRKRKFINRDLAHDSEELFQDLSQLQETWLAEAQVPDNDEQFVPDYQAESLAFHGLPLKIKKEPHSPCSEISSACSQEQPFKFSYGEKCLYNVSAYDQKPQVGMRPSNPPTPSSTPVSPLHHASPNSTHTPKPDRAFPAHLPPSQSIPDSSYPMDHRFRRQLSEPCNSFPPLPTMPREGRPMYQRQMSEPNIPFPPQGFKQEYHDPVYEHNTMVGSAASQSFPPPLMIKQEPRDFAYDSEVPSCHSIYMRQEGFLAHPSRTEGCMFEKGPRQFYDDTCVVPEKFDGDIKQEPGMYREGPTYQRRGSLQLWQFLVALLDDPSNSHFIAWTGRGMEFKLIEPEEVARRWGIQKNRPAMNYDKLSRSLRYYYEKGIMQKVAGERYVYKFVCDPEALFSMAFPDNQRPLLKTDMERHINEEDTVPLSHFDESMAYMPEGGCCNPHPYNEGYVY
# Chain of ETV5 (P41161 whole entry): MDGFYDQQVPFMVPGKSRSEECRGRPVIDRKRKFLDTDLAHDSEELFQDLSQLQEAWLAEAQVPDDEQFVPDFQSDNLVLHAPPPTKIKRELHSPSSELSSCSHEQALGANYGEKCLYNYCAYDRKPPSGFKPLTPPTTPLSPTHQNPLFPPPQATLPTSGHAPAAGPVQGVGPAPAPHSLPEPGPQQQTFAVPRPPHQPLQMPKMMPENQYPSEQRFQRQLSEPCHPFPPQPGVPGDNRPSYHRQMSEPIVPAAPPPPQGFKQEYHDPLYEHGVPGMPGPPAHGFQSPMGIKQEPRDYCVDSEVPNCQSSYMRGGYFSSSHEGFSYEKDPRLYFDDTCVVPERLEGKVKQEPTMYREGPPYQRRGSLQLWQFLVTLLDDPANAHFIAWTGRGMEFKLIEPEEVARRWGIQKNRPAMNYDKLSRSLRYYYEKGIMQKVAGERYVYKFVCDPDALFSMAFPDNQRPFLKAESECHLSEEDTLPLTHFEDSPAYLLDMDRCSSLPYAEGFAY
# Chain of ELF1 (P32519 whole entry): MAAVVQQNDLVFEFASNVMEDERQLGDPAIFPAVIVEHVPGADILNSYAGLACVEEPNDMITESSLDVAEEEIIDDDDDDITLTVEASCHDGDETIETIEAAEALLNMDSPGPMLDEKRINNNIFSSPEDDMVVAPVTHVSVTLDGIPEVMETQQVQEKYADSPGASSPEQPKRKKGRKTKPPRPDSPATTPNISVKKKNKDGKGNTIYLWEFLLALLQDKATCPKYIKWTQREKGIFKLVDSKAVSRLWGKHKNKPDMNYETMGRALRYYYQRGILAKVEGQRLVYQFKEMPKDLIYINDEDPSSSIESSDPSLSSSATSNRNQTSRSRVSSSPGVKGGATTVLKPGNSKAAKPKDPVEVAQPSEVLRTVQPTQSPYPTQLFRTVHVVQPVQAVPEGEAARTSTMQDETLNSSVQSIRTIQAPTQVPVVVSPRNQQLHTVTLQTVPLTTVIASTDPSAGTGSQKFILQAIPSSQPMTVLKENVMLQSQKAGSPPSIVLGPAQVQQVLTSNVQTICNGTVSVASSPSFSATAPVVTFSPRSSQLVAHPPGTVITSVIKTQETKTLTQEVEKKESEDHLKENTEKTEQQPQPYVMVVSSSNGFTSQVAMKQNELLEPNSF
# Chain of ETV6 (P41212 whole entry): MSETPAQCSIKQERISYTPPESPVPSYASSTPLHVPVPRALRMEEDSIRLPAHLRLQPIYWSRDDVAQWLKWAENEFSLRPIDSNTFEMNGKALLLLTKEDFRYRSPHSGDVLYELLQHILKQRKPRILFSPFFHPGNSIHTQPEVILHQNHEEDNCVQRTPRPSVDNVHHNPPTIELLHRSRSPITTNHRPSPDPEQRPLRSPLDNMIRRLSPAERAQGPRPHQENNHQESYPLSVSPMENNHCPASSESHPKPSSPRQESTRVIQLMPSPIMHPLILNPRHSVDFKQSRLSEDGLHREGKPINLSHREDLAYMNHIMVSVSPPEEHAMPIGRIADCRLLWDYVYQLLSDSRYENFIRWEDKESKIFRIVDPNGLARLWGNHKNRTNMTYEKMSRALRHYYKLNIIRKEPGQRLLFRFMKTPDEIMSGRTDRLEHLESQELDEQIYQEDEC
Sequence,binding signal (ELK1),binding signal (GABPA),binding signal (ERG),binding signal (ELF1),binding signal (EHF),binding signal (FEV),binding signal (ETV5),binding signal (ELF4),binding signal (ETV2),binding signal (ELF3),binding signal (ETV1),binding signal (ETV3L),binding signal (SPDEF),binding signal (ETV7),binding signal (ETV3),binding signal (ETV6),binding signal (ETS2)
CGCCGG,"1.21 fold enrichment (6-mer frequency, TF over GST control)","1.14 fold enrichment (6-mer frequency, TF over GST control)","1.19 fold enrichment (6-mer frequency, TF over GST control)","1.03 fold enrichment (6-mer frequency, TF over GST control)","1.19 fold enrichment (6-mer frequency, TF over GST control)","1.4 fold enrichment (6-mer frequency, TF over GST control)","1.15 fold enrichment (6-mer frequency, TF over GST control)","1.02 fold enrichment (6-mer frequency, TF over GST control)","1.06 fold enrichment (6-mer frequency, TF over GST control)","1.13 fold enrichment (6-mer frequency, TF over GST control)","1.02 fold enrichment (6-mer frequency, TF over GST control)","1.06 fold enrichment (6-mer frequency, TF over GST control)","1.05 fold enrichment (6-mer frequency, TF over GST control)","1.08 fold enrichment (6-mer frequency, TF over GST control)","1.1 fold enrichment (6-mer frequency, TF over GST control)","1.05 fold enrichment (6-mer frequency, TF over GST control)",
CAGCAT,"1 fold enrichment (6-mer frequency, TF over GST control)","1.03 fold enrichment (6-mer frequency, TF over GST control)","1.03 fold enrichment (6-mer frequency, TF over GST control)",,,"1.04 fold enrichment (6-mer frequency, TF over GST control)","1.04 fold enrichment (6-mer frequency, TF over GST control)","1.05 fold enrichment (6-mer frequency, TF over GST control)",,"1.07 fold enrichment (6-mer frequency, TF over GST control)","1.06 fold enrichment (6-mer frequency, TF over GST control)","1.03 fold enrichment (6-mer frequency, TF over GST control)","1.05 fold enrichment (6-mer frequency, TF over GST control)","1.01 fold enrichment (6-mer frequency, TF over GST control)",,,"1.03 fold enrichment (6-mer frequency, TF over GST control)"
